{"source": "the supplement of paper PMC11383364", "note": "Where “and” joins values, the source holds several entries; their conditions need not be identical. Identical values can stand only once. ± gives the standard deviation of the averaged measurements."}
{"tested_on": "SUM149", "experiment": "percent difference in area under dose-response curve of relative cell number, RPMI vs HPLM; higher = drug relatively more effective in HPLM than RPMI (negative = less effective in HPLM)", "conditions": "treatment time: 72 h; dose range: 10-point, 1 nM to 20 µM; media compared: RPMI vs HPLM", "experimental": "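SUM149 triple-negative breast cancer cells, 500 cells/well in 384-well plates, were grown in RPMI or human plasma-like medium (HPLM) with 5% dialyzed FBS. They were pin-transferred with an anticancer plus metabolic-inhibitor library in 10-point dose series (20 µM to 1 nM). After 72 h, cells were fixed, stained with bisbenzimide and counted by Acumen plate cytometry. The AUC of relative survival vs dose was computed per medium, and the percent difference in AUC between RPMI and HPLM is reported.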"}
{"compound": "CCNC(=O)c1noc(-c2cc(Cl)c(O)cc2O)c1-c1ccc(OC)cc1", "percent difference in area under dose-response curve": "-12.2%"}
{"compound": "C=CC(=O)Nc1cc(Nc2nccc(-c3cn(C)c4ccccc34)n2)c(OC)cc1N(C)CCN(C)C", "percent difference in area under dose-response curve": "1.9%"}
{"compound": "Cc1cc(=O)oc2c(C=O)c(O)ccc12", "percent difference in area under dose-response curve": "5.18%"}
{"compound": "CC1(C)CCC(c2ccc(Cl)cc2)=C(CN2CCN(c3ccc(C(=O)NS(=O)(=O)c4ccc(N[C@H](CCN5CCOCC5)CSc5ccccc5)c(S(=O)(=O)C(F)(F)F)c4)cc3)CC2)C1", "percent difference in area under dose-response curve": "-1.13% and -0.0577%"}
{"compound": "COc1cc(F)c(F)c(Nc2ccc(I)cc2F)c1NS(=O)(=O)C1(C[C@H](O)CO)CC1", "note": "[Refametinib]", "percent difference in area under dose-response curve": "-9.94%"}
{"compound": "N[C@H](C(=O)O)[C@@H]1CC(Cl)=NO1", "note": "[Acivicin]", "percent difference in area under dose-response curve": "9.22%"}
{"compound": "CC/C(=C(\\c1ccccc1)c1ccc(OCCN(C)C)cc1)c1ccccc1", "note": "[Tamoxifen_Citrate]", "percent difference in area under dose-response curve": "-4.18%"}
{"compound": "C[C@H]1O[C@@H](O[C@H]2[C@@H](O)C[C@H](O[C@H]3[C@@H](O)C[C@H](O[C@H]4CC[C@@]5(C)[C@H](CC[C@@H]6[C@@H]5CC[C@]5(C)[C@@H](C7=CC(=O)OC7)CC[C@]65O)C4)O[C@@H]3C)O[C@@H]2C)C[C@H](O)[C@@H]1O", "note": "[Digitoxin]", "percent difference in area under dose-response curve": "-8.01%"}
{"compound": "Cn1cc(CNCC2CCN(c3ncc(C(=O)NO)cn3)CC2)c2ccccc21", "percent difference in area under dose-response curve": "-19.7%"}
{"compound": "CN(C)CCCn1cc(C2=C(c3c[nH]c4ccccc34)C(=O)NC2=O)c2ccccc21", "percent difference in area under dose-response curve": "0.14%"}
{"compound": "Cc1cnc(NC(=O)Nc2cc(Br)c(C)cc2OC[C@@H]2CNCCO2)cn1", "percent difference in area under dose-response curve": "1.27%"}
{"compound": "COc1c(C)cnc(Cn2cnc3c(Cl)nc(N)nc32)c1C", "percent difference in area under dose-response curve": "-26.2%"}
{"compound": "Clc1ccc(Nc2nnc(Cc3ccncc3)c3ccccc23)cc1", "note": "[Vatalanib_2HCl]", "percent difference in area under dose-response curve": "-4.56%"}
{"compound": "CNC(=O)c1ccccc1Sc1ccc2c(/C=C/c3ccccn3)n[nH]c2c1", "note": "[Axitinib]", "percent difference in area under dose-response curve": "-0.398%"}
{"compound": "CC(C)C[C@@H](C(=O)N[C@H](C(=O)OC1CCCC1)c1ccccc1)[C@H](O)C(=O)NO", "percent difference in area under dose-response curve": "-3.27%"}
{"compound": "C[C@@H](O[C@H]1OCCN(Cc2n[nH]c(=O)[nH]2)[C@H]1c1ccc(F)cc1)c1cc(C(F)(F)F)cc(C(F)(F)F)c1", "note": "[Aprepitant]", "percent difference in area under dose-response curve": "-2%"}
{"compound": "Cc1ccc(NC(=O)c2ccc(CN3CCN(C)CC3)cc2)cc1Nc1nc(-c2cccnc2)cs1", "note": "[Masitinib]", "percent difference in area under dose-response curve": "-3.29%"}
{"compound": "O=C(NC1CCNCC1)c1n[nH]cc1NC(=O)c1c(Cl)cccc1Cl", "percent difference in area under dose-response curve": "-11.2%"}
{"compound": "COc1ccc(S(=O)(=O)Nc2cccnc2Nc2ccc(O)cc2)cc1", "percent difference in area under dose-response curve": "-6.35%"}
{"compound": "O=C(Nc1ccc(OC(F)(F)F)cc1)c1sccc1NCc1ccnc2ccccc12", "percent difference in area under dose-response curve": "6.56%"}
{"compound": "CC[C@H](CO)Nc1nc(NCc2ccccc2)c2ncn(C(C)C)c2n1", "note": "[Roscovitine]", "percent difference in area under dose-response curve": "-1.29%"}
{"compound": "C=C1/C(=C\\C=C2/CCC[C@]3(C)[C@@H]([C@H](C)/C=C/[C@H](C)C(C)C)CC[C@@H]23)C[C@@H](O)C[C@@H]1O", "note": "[Doxercalciferol]", "percent difference in area under dose-response curve": "-7.1%"}
{"compound": "COc1ccc(COc2cc3oc(=O)c4cc(C(C)O)ccc4c3cc2OC)cc1", "note": "(stereo not given) [Palomid_529]", "percent difference in area under dose-response curve": "-0.0774%"}
{"compound": "CCC[C@H](NC(=O)/C(C#N)=C/c1cccc(Br)n1)c1ccccc1", "percent difference in area under dose-response curve": "5.71%"}
{"compound": "O=c1[nH]cc(F)c(=O)[nH]1", "note": "[5_Fluorouracil]", "percent difference in area under dose-response curve": "0.782%"}
{"compound": "Cc1cc(Nc2cc(N3CCN(C)CC3)nc(Sc3ccc(NC(=O)C4CC4)cc3)n2)n[nH]1", "percent difference in area under dose-response curve": "-14.9%"}
{"compound": "Cn1cnc([N+](=O)[O-])c1Sc1ncnc2[nH]cnc12", "note": "[Azathioprine]", "percent difference in area under dose-response curve": "-50.6%"}
{"compound": "Cc1ccc(-c2cc(C(F)(F)F)nn2-c2ccc(S(N)(=O)=O)cc2)cc1", "note": "[Celecoxib]", "percent difference in area under dose-response curve": "1.54 ± 3%"}
{"compound": "Cc1cccc(Nc2nc(-c3ccncc3)cs2)c1", "percent difference in area under dose-response curve": "-3.22%"}
{"compound": "CC[C@@]1(O)C(=O)OCc2c1cc1n(c2=O)Cc2cc3c(CN(C)C)c(O)ccc3nc2-1", "note": "[Topotecan_HCl]", "percent difference in area under dose-response curve": "-48.7%"}
{"compound": "Cc1ccc(NC(=O)c2ccc(CN3CCN(C)CC3)cc2)cc1Nc1nccc(-c2cccnc2)n1", "note": "[Imatinib]", "percent difference in area under dose-response curve": "-5.87%"}
{"compound": "CC(/C=C/C(=O)NO)=C\\[C@@H](C)C(=O)c1ccc(N(C)C)cc1", "note": "[Trichostatin_A]", "percent difference in area under dose-response curve": "-9.24%"}
{"compound": "CCNC(=O)c1noc(-c2cc(C(C)C)c(O)cc2O)c1-c1ccc(CN2CCOCC2)cc1", "percent difference in area under dose-response curve": "-30%"}
{"compound": "CO[C@H]1/C=C\\C=C(/C)C(=O)NC2=CC(=O)C(NCCN(C)C)=C(C[C@@H](C)C[C@H](OC)[C@H](O)[C@@H](C)/C=C(\\C)[C@@H]1OC(N)=O)C2=O", "percent difference in area under dose-response curve": "-30.8%"}
{"compound": "NC1(c2ccc(-c3nc4ccn5c(=O)[nH]nc5c4cc3-c3ccccc3)cc2)CCC1", "percent difference in area under dose-response curve": "0.884%"}
{"compound": "COc1ccc(C2=N[C@H](c3ccc(Cl)cc3)[C@H](c3ccc(Cl)cc3)N2C(=O)N2CCNC(=O)C2)c(OC(C)C)c1", "note": "[Nutlin3b]", "percent difference in area under dose-response curve": "2.03%"}
{"compound": "O=C(Nc1cccnc1)N1CCC(Cc2cccc(Oc3ccc(C(F)(F)F)cn3)c2)CC1", "percent difference in area under dose-response curve": "-4.77%"}
{"compound": "Cc1ccc(NC(=O)c2cccc(C(C)(C)C#N)c2)cc1Nc1ccc2ncn(C)c(=O)c2c1", "percent difference in area under dose-response curve": "-22.2%"}
{"compound": "OC(c1cc(C(F)(F)F)nc2c(C(F)(F)F)cccc12)C1CCCCN1", "note": "(stereo not given) [Mefloquine]", "percent difference in area under dose-response curve": "3.47%"}
{"compound": "Cc1[nH]c(/C=C2\\C(=O)Nc3ccc(S(=O)(=O)N(C)c4cccc(Cl)c4)cc32)c(C)c1C(=O)N1CCN(C)CC1", "percent difference in area under dose-response curve": "-9.77%"}
